Compounds without any hit were thinned out: in the full panel of roughly 79,000, 15% have a hit. A number with no mark means an inactive call. The source made the active and inactive calls. Cut-off read from the data, not from the text of the source: active = growth inhibition above about 70%; inactive = the rest.
How the values were obtained:
[1] = NCI Yeast Anticancer Drug Screen. Data for the rad50 strain (AID 155);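 note: 0% = growth of vehicle-only cultures of the same strain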; conditions: S. cerevisiae rad50 strain growth inhibition; at 50.0 µM; active compounds read high
In short: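 Genetically altered yeast (DNA repair pathway); compound treatment; growth inhibition vs vehicle ctrl.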

[2] = NCI Yeast Anticancer Drug Screen. Data for the mec2-1 strain (AID 157); conditions: S. cerevisiae mec2-1 strain, at 50.0 µM, active compounds read high
In short: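 mec2-1 yeast strain, carrying an alteration in DNA damage repair or cell cycle control, was exposed to compounds; growth inhibition was measured relative to vehicle-treated controls.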

[3] = NCI Yeast Anticancer Drug Screen. Data for the sgs1 mgt1 strain (AID 161);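 note: 0% = growth of cultures given vehicle only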; conditions: S. cerevisiae sgs1 mgt1 strain, at 50.0 µM, active compounds read high
In short: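 Percent growth inhibition was derived by comparing compound-exposed mutant yeast with vehicle-exposed cultures. The strain carries alterations in DNA damage repair.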

[4] = NCI Yeast Anticancer Drug Screen. Data for the cln2 rad14 strain (AID 165);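 note: 0% = growth equal to vehicle treated cultures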; conditions: S. cerevisiae cln2 rad14 strain, at 50.0 µM, active compounds read high
In short: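 Yeast carrying cln2 and rad14 alterations (cell cycle control and DNA damage repair) were exposed to compounds. Growth inhibition was measured against vehicle-treated controls.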

[5] = NCI Yeast Anticancer Drug Screen. Data for the bub3 strain (AID 167); conditions: S. cerevisiae bub3 mutant strain, at 50.0 µM, active compounds read high
In short: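 Yeast carrying a defined mutation is treated with each compound, and growth is compared with that of vehicle-exposed cells to give inhibition.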

[6] = NCI Yeast Anticancer Drug Screen. Data for the mlh1 rad18 strain (AID 175); conditions: S. cerevisiae mlh1 rad18 strain growth inhibition; at 50.0 µM; active compounds read high
In short: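 Growth inhibition of the yeast strain was measured after compound exposure and expressed relative to vehicle-treated controls. The strain carries defined defects in DNA damage repair.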

| Compound | growth inhibition [1] | growth inhibition [2] | growth inhibition [3] | growth inhibition [4] | growth inhibition [5] | growth inhibition [6] |
| --- | --- | --- | --- | --- | --- | --- |
| CCc1ccccc1NC(C)=O | -4.75% | -16.4% | -8.7% | -5.2% | 0.25% | -12.7% |
| NC1(C(=O)OCc2ccccc2)CCCC1 | 18.6% | -5.45% | -14.1% | 1.9% | -1.7% | 37.9% |
| CC(C(=O)O)N(C)C(=O)c1cnc2ccccc2n1 (stereo unspecified) | -0.1% | -1.15% | -1.5% | 23% | 18.6% | -2% |
| NC(=O)C1=NNc2ccccc2C(=O)N1c1ccccc1 | 8.3% | -10.2% | -20.1% | 9.9% | 6.9% | 2.55% |
| COc1cc(-c2cc(=O)c3cc4c(cc3[nH]2)OCO4)cc(OC)c1O | -19.9% | -14.1% | -4.5% | 13.4% | -12.3% | -9.85% |
| CCCCCCCCCc1cc(=O)c2ccc(OCc3ccccc3)cc2o1 | -42.5% | -28.6% | -21.1% | -11.2% | -28.6% | -42% |
| Nc1cc(Cl)c(N)c(Cl)c1 | 1.8% | -21.6% | -9.65% | 14.1% | -19.4% | -0.9% |
| COc1ccccc1CNCc1nc2ccccc2[nH]1 | 4.8% | 2.6% | 6.9% | 13.2% | 0.55% | 36.6% |
| O=C(O)Cc1cccc2nnnn12 | 14.2% | -17.8% | -7.5% | 15.1% | -4.75% | 23.9% |
| CCC(=O)Nc1ccccc1-c1ccccc1 | 25.6% | 19% | 16.9% | 7.6% | -1.8% | 2.5% |
| COC(=O)c1ccccc1N=NNc1ccc2c(=O)c3ccccc3[nH]c2c1 | 23.8% | 1.7% | 22.1% | 34.5% | 11.6% | 66% |
| CC1CNC(C)(C)O1 (stereo unspecified) | 36.5% | 10.9% | 18.9% | 23.6% | 11.6% | 29.4% |
| COC(=O)c1ccc(C)[n+](C2OC(COC(=O)c3ccccc3)C(OC(=O)c3ccccc3)C2OC(=O)c2ccccc2)c1 (stereo unspecified) | 5.2% | 3.45% | 8% | -25.6% | -14.2% | 29.1% |
| Cc1cc(N=Cc2c(CO)cnc(C)c2O)c(N=Cc2c(CO)cnc(C)c2O)cc1C.[Zn] | 5.9% | -8% | 5.6% | -3.15% | -2.1% | 0.9% |
| COc1cc(C2SCC(=O)N2c2ccc(-n3c(-c4ccccc4)nc4ccccc4c3=O)cc2)ccc1O (stereo unspecified) | -12.6% | -8.75% | 10.7% | -36.2% | 3.3% | 22% |
| CC(=O)Oc1ccc2c(=O)c(C(C)=O)coc2c1 | 7.45% | -11.3% | -3.15% | 14.4% | 4.2% | 14.7% |
| S=C(N1CCN(c2cccc(Cl)c2)CC1)N1CCN(c2cccc(Cl)c2)CC1 | -7.4% | 13.7% | 23% | 9.6% | 2.1% | 12.7% |
| CCN(CC)CCN(C)C(O)(C(=O)c1ccccc1)C1CCCC1 (stereo unspecified) | 8.9% | 15.2% | 2.3% | -4.35% | 0.45% | 32% |
| O=C(Cc1ccc2cc3c(cc2c1)OCO3)NCCc1ccc2c(c1)OCO2 | 30.4% | -8.4% | 25.8% | -11.2% | -1.25% | 8.8% |
| CCCCCSCCC(=O)O | 12.4% | 11.7% | 11.2% | 4.25% | -1.2% | -6.35% |
| Cc1cc(O)c(Br)cc1C | 5.35% | -33% | 9.15% | -5.45% | 0.2% | -9.45% |

| Compound | growth inhibition [1] | growth inhibition [2] | growth inhibition [3] | growth inhibition [4] | growth inhibition [5] | growth inhibition [6] |
| --- | --- | --- | --- | --- | --- | --- |
| Nc1cc(Nc2ccc(Cl)[nH]c2=S)nc(N)n1 | 31.1% | 13.8% | 11.5% | 20.6% | 18.4% | 15.2% |
| Cn1c([N+](=O)[O-])cnc1CN1CCN(CCO)CC1 | -2.9% | -6.95% | -39.1% | 26.7% | -20.3% | 3% |
| CCOC(=O)c1cccc(Cl)c1C(=O)O | -7.75% | -13.1% | 0.25% | -29.5% | -4.05% | -7.75% |
| O=C(c1ccc(F)cc1)c1ccc([N+](=O)[O-])cc1 | 8.85% | 8.1% | -1.7% | -19.9% | -14.1% | 12.1% |
| O=c1c(Br)c(-c2ccccc2)[nH]c2ccccc12 | 2.95% | -12.8% | -32.5% | 0.9% | -5.7% | 7.7% |
| COC(=O)N1c2ccccc2C23CCN4CCCC5(CCC12C(C(=O)O)C5)C43 (stereo unspecified) | -2.6% | 8.2% | 0.15% | -9.45% | 3.9% | 9.7% |
| CC(O)c1cccc(NC(=O)NC(C)(C)C)c1 (stereo unspecified) | 0.6% | 3.05% | -5% | -74% | 10.8% | -6% |
| CN(C)CCCN1CCc2c([nH]c3ccccc23)C1c1cccnc1 (stereo unspecified) | -3.35% | -14.8% | -0.45% | -0.75% | -6.2% | -21.1% |
| COc1c(Cl)cc([N+](=O)[O-])cc1Cl | -3.5% | 0.15% | 3.1% | -34.7% | -18.5% | -12.4% |
| CCC(c1ccccc1)C(C(=O)O)C(=O)O (stereo unspecified) | 5.95% | -5.35% | 0.55% | -16.8% | 6.35% | 6.65% |
| CCC(C)C1CCCCC1OC(=O)CCl (stereo unspecified) | -5.45% | -14.8% | -16.3% | 0.05% | -9.55% | -18.6% |
| Cc1cccc2nc(-c3ccccn3)n(CCc3ccncc3)c12 | 98.8% (active) | 99.2% (active) | 99.2% (active) | 98.1% (active) | 98.8% (active) | 98.7% (active) |
| CCN1CC(O)Cc2ccccc21 (stereo unspecified) | -3.55% | 8.55% | 11.2% | 1.4% | -8.35% | -3.5% |
| c1ccc(-c2cc(-c3ccccc3)n(-c3ccccc3)c2-c2ccccc2)cc1 | 8.45% | 5.85% | 0.45% | -5.35% | 24.4% | -3.35% |
| O=C(O)CCCc1ccc(Oc2ccccc2)cc1 | -6.05% | -15.3% | 22% | -8.85% | -5% | -6.6% |
| COc1ccc2c(=O)c(O)c(-c3ccccc3)oc2c1 | 22.8% | -18.9% | 42.5% | 10.4% | 15.2% | 8.25% |
| CCCNC(C)C(C)O (stereo unspecified) | -5.9% | -16.4% | -24.1% | -16.3% | -4.75% | -10.9% |
| CO/C(=N\N=C\c1ccc(OC)c(OC)c1)c1ccncc1 | -21.6% | -37.9% | -12.9% | -7.75% | -28.6% | -40% |
| CCOC(=O)C(CCC(C)(C)SCc1ccccc1)(NC(C)=O)C(=O)OCC | 25.8% | -1.15% | 1.45% | 16.7% | 2.15% | 5.6% |
| CC(=O)c1cc(Cl)ccc1OCC(O)CNc1ccc(Cl)cc1C(=O)c1ccccc1 (stereo unspecified) | 17.6% | 37.6% | 10.3% | 34% | -3.85% | 7.15% |

— PubChem BioAssay (NCI)
